Source: the supplement of paper PMC11732987, “Enantioselective OTUD7B fragment discovery through chemoproteomics screening and high-throughput optimisation” (Communications Chemistry, 2025)

Legend:
Assay in all cases: log2 ratio of Biotin-Ahx-Ub-VS probe labelling (fragment/DMSO); higher = less target engagement (more negative = stronger competition), active = hit call of the paper (q ≤ 0.05, log2 ratio ≤ -1)
Settings in all cases: compound concentration: 200 uM; treatment time: 3 h
USP16 = USP16 (UniProt Q9Y5T5)
Chain of USP16 (Q9Y5T5 whole entry, looked up, the tested form may be a part): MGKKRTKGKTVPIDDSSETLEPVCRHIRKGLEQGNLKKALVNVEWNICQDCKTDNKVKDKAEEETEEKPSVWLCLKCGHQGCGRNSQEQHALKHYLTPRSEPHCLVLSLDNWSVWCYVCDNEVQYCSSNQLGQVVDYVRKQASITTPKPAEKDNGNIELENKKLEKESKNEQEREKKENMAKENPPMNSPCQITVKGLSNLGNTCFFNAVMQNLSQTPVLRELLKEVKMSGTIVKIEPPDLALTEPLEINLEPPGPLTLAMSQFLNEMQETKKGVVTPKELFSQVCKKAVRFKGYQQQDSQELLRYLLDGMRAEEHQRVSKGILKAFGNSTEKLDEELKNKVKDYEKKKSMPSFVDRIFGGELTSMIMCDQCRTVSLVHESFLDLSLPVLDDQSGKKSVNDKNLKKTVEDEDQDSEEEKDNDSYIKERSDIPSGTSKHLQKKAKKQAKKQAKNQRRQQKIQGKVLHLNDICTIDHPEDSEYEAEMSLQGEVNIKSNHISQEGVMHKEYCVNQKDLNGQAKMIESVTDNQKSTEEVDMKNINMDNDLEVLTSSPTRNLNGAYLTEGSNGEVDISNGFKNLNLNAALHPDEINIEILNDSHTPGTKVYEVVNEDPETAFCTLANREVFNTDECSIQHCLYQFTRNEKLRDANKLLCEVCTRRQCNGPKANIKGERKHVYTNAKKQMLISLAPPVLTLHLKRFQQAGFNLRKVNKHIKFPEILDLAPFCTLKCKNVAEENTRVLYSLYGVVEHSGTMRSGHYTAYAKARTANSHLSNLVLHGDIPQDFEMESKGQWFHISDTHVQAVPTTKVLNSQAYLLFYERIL
Procedure, shortened: (§1)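 HEK293T lysate in Tris/CHAPS/IGEPAL buffer with protease inhibitors (495 µg per sample) was given fragment at 200 µM or vehicle for 3 h, in triplicate. It then received Biotin-Ahx-Ub-VS at 0.5 µM final for 1 h. Labelled DUBs were NeutrAvidin-enriched, digested with LysC and trypsin, and run by diaPASEF LC-MS/MS. Values are average log2 fragment/vehicle ratios by unpaired t-test on global-median-normalised Spectronaut quantities of proteins with ≥2 unique peptides.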

USP19 = biological target: T1, USP19 (UniProt O94966)
T1 sequence (whole entry): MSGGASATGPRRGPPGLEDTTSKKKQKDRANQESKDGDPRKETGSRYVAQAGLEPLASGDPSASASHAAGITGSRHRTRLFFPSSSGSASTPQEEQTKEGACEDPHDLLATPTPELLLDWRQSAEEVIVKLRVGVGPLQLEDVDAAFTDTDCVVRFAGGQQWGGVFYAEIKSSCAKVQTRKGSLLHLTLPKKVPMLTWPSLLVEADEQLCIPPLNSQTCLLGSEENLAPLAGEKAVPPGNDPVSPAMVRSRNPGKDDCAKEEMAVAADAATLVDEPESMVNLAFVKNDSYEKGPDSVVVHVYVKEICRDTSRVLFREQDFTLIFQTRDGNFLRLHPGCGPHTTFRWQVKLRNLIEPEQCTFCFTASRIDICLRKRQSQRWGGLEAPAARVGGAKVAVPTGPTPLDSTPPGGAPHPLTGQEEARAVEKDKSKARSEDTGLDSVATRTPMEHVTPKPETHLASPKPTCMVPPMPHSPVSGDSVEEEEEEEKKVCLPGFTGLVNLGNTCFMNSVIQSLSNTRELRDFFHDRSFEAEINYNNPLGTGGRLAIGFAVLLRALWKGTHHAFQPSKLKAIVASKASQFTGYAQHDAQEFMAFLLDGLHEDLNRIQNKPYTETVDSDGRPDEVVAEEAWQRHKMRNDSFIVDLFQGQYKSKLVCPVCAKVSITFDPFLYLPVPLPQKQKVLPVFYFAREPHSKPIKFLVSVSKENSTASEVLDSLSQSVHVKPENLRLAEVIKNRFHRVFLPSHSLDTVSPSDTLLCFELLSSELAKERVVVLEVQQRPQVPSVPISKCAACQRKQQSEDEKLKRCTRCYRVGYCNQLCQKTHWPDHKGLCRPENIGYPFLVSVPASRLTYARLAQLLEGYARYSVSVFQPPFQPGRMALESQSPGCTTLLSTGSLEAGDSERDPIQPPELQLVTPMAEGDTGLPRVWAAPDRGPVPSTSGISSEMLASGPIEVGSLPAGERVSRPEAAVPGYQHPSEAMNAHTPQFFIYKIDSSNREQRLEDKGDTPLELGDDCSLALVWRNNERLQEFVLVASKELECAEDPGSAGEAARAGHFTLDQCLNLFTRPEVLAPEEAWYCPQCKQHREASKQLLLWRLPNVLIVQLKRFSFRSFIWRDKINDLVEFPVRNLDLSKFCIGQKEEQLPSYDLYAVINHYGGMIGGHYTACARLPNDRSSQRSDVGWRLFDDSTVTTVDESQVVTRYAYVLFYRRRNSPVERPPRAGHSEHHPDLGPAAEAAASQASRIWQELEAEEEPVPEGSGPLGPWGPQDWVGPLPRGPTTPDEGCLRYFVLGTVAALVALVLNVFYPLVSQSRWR
Procedure, shortened: as §1

USP24 = USP24 (UniProt Q9UPU5)
Chain of USP24 (Q9UPU5 whole entry): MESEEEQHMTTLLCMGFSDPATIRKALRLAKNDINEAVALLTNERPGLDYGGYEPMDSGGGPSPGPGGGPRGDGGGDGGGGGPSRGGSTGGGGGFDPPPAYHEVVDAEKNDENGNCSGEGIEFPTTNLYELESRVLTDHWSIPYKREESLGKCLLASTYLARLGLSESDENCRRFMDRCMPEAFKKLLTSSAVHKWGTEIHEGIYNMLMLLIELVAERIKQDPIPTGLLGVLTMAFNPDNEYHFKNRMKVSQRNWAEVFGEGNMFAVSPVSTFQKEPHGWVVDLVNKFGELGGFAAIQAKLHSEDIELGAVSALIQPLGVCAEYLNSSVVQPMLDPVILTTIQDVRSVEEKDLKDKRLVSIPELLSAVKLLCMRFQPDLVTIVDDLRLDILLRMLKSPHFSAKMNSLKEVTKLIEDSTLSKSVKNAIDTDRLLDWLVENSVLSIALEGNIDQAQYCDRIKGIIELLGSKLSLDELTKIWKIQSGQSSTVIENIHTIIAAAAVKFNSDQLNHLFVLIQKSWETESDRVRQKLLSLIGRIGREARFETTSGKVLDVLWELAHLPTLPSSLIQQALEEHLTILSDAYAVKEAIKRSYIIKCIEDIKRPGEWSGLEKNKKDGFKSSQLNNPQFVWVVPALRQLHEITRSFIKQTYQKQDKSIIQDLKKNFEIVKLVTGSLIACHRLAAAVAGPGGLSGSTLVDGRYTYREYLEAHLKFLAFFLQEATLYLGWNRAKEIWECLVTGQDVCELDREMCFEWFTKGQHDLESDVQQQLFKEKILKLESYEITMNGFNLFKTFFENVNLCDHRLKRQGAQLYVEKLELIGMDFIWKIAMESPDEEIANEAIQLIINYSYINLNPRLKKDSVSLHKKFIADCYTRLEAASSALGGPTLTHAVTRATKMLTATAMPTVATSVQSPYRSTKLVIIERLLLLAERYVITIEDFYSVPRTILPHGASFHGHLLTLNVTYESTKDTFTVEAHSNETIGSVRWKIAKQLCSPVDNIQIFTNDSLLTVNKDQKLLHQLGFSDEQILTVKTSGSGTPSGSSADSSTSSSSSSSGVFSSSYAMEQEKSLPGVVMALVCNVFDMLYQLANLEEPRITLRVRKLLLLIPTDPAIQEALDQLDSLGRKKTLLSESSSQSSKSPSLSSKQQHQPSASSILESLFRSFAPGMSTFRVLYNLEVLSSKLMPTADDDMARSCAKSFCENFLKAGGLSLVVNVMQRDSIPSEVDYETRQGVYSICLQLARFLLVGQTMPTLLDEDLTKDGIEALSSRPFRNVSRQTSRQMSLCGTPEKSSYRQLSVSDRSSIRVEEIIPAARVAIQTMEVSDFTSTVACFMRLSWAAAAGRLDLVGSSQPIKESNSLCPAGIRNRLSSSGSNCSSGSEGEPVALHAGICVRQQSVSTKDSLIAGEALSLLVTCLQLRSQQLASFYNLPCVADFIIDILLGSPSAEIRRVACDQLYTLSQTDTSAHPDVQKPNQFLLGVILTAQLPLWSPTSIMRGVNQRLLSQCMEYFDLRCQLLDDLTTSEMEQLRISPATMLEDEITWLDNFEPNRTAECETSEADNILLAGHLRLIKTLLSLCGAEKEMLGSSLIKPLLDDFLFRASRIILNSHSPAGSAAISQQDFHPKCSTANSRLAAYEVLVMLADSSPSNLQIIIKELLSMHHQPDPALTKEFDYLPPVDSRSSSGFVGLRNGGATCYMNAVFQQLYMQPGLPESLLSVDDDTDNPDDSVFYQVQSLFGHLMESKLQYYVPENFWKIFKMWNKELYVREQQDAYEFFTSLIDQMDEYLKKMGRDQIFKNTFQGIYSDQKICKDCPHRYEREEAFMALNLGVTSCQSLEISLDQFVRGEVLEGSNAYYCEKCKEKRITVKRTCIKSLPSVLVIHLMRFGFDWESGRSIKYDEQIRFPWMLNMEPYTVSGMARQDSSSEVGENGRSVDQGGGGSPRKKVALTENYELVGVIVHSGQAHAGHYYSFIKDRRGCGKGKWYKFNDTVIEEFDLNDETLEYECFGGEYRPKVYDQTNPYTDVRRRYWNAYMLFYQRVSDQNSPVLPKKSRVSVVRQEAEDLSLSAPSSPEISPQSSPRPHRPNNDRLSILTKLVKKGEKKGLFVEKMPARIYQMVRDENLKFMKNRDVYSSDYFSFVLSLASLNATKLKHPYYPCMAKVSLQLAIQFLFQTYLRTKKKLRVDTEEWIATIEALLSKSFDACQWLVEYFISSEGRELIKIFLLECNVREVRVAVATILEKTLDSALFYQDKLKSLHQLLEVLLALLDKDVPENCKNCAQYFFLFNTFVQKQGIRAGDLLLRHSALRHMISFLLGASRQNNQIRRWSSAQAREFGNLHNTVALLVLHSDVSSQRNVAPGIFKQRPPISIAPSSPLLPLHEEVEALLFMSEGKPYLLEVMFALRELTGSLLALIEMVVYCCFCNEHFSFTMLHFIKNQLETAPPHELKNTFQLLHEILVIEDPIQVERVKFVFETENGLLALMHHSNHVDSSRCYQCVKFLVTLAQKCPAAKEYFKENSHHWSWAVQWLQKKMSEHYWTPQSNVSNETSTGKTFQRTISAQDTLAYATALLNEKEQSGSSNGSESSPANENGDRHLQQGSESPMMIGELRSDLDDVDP
Procedure, shortened: as §1

USP25 = biological target: T2, USP25 (UniProt Q9UHP3)
T2 sequence (whole entry): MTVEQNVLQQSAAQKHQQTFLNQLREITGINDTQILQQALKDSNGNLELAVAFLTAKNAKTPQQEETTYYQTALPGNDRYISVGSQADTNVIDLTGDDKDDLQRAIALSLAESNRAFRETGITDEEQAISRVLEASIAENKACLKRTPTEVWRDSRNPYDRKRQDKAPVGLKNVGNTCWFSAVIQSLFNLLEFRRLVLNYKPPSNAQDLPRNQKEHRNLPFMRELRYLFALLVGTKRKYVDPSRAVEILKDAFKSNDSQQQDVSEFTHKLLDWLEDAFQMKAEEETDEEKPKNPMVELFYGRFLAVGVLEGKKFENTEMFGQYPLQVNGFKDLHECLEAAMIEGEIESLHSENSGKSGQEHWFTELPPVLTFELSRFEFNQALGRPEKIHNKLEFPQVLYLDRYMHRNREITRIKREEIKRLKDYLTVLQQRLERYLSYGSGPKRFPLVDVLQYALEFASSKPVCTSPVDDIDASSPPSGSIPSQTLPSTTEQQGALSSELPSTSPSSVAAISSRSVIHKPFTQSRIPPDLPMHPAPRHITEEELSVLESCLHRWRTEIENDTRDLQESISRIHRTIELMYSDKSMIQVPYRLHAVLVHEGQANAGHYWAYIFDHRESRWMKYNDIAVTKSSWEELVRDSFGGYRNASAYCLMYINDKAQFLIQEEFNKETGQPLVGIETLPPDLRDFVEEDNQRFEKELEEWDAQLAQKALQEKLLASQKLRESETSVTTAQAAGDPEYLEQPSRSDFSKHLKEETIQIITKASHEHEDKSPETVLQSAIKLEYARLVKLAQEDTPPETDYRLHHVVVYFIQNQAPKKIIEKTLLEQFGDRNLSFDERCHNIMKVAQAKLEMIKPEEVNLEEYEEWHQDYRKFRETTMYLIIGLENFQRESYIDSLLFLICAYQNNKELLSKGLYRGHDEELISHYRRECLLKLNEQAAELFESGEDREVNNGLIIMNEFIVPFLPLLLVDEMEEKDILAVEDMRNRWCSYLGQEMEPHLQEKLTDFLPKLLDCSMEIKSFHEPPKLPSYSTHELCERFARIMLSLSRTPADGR
Procedure, shortened: as §1

USP28 = biological target: T3, USP28 (UniProt Q96RU2)
T3 sequence (whole entry): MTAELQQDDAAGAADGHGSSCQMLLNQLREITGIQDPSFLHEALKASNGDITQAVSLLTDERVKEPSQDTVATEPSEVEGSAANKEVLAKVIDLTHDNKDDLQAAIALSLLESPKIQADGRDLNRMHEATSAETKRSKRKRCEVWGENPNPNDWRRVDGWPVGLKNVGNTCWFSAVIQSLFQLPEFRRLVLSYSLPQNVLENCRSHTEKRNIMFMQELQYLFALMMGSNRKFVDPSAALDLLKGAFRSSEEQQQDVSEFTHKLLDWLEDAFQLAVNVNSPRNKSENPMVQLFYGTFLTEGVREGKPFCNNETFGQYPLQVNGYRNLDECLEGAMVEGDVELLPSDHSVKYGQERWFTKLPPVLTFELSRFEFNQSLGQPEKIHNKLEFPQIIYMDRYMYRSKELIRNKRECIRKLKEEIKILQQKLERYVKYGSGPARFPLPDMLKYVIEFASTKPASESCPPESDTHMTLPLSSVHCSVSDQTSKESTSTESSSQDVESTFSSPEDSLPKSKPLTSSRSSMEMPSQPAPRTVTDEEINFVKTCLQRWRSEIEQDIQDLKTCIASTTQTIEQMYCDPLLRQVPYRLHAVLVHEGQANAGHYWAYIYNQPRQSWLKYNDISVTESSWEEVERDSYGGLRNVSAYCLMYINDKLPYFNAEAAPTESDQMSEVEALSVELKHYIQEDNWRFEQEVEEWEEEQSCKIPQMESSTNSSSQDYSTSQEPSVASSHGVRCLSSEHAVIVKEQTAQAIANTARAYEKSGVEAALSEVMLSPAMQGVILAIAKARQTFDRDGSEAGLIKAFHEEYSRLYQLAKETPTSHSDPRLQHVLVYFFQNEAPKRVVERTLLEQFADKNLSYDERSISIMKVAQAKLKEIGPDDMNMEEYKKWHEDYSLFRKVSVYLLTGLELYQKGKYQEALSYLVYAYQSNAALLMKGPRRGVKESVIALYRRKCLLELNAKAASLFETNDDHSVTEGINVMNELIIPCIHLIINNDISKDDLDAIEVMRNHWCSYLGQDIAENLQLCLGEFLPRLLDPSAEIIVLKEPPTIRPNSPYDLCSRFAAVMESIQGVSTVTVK
Procedure, shortened: as §1

Measured: log2 ratio of Biotin-Ahx-Ub-VS probe labelling

O=C(CCl)NCC(=O)N1CCCC1
inactive: USP16 0.0192 | USP19 0.114 | USP24 -0.074 | USP25 0.037 | USP28 -0.302
